The values that follow come from PubChem BioAssay (NCI).

Some test systems named below: SR leukemia; RPMI-8226 leukemia; OVCAR-8 ovarian; OVCAR-5 ovarian; OVCAR-4 ovarian; SK-OV-3 ovarian; IGROV1 ovarian; OVCAR-3 ovarian; HS 578T breast; NCI/ADR-RES ovarian; T-47D breast; BT-549 breast; SW-620 colon; MCF7 breast; HCT-116 colon; HCC-2998 colon; KM12 colon; MDA-MB-435 melanoma.
Holding throughout (assay): NCI-60 one-dose screen, 48 h (100 = growth as untreated, 0 = no growth, -100 = all killed)
Holding throughout (details): 10 µM unless noted

The panel holds about 83,000 compounds, 20% with a hit somewhere; the sample as a whole holds those more often.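 Activity criterion: percent growth below 10, measured after cells in 96-well plates were exposed to a single compound concentration for 48 hours.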 Unmarked numbers belong to inactive results. The source made the active and inactive calls.

As to `Cc1cc2nc(CN)[nH]c2cc1C`, the growth in the experiment with SR leukemia is 97.2%; with RPMI-8226 leukemia, 96.5%; in the experiment on OVCAR-8 ovarian it was 106%; with OVCAR-5 ovarian it was 112%; in the experiment with OVCAR-4 ovarian, 112%; in the experiment with SK-OV-3 ovarian, 104%. Further, the growth was 111% with IGROV1 ovarian; 100% with OVCAR-3 ovarian; 114% in the experiment on HS 578T breast; 112% in the experiment with NCI/ADR-RES ovarian; 94.4% in the experiment with T-47D breast; 101% with BT-549 breast. Also, the growth was 108% with SW-620 colon; 96.7% in the experiment on MCF7 breast; 104% with HCT-116 colon; 106% in the experiment with HCC-2998 colon; 103% in the experiment with KM12 colon.
Consider `COc1ccc([C@H]2c3[nH]c4ccccc4c3C[C@H]3C(=O)N(CCCCCCC(=O)NO)CC(=O)N23)cc1`, for which the growth with SR leukemia was 16.5%; in the experiment with RPMI-8226 leukemia, -9.73% (active); in the experiment with OVCAR-8 ovarian it was 30.3%; in the experiment with OVCAR-5 ovarian, 23.3%; in the experiment on OVCAR-4 ovarian, 54.3%; with SK-OV-3 ovarian, 55.3%. Moreover, the growth with IGROV1 ovarian was 34.3%; with OVCAR-3 ovarian, 33.9%; in the experiment on HS 578T breast, 47.7%; in the experiment with NCI/ADR-RES ovarian, 58.4%; in the experiment with T-47D breast it was 7.57% (active); in the experiment on BT-549 breast it was 62.4%. The growth in the experiment on MDA-MB-435 melanoma is 24.6%; in the experiment with SW-620 colon it was 4% (active); in the experiment with MCF7 breast, 29.9%; with HCT-116 colon, 10.4%; with HCC-2998 colon it was 6.81% (active); in the experiment on KM12 colon, 49.8%.
On to `COc1ccc(Cl)cc1Nc1nc(C(F)(F)F)ccc1C(=O)NN`, for which the growth was 1.9% (active) in the experiment with SR leukemia; 4.71% (active) in the experiment with RPMI-8226 leukemia; 18.9% with OVCAR-8 ovarian; 40.6% with OVCAR-5 ovarian; -4.08% (active) with OVCAR-4 ovarian; 8.79% (active) in the experiment on SK-OV-3 ovarian. Also, the growth in the experiment on IGROV1 ovarian is 30.3%; in the experiment on OVCAR-3 ovarian, 33.6%; in the experiment with HS 578T breast, 95.8%; with NCI/ADR-RES ovarian, 9.26% (active); with T-47D breast, 29.4%; with BT-549 breast, 20.2%. The growth is 40.2% with MDA-MB-435 melanoma; 88.6% with SW-620 colon; 90.4% in the experiment on MCF7 breast; 38.8% in the experiment on HCT-116 colon; 38.6% in the experiment on KM12 colon.
In the case of `O=C1CCCN1C(O)CCN(Cc1ccccc1)Cc1ccc(Cl)cc1` (centres undefined), the growth with SR leukemia was 83%; with RPMI-8226 leukemia it was 98.5%; in the experiment with OVCAR-8 ovarian, 96.7%; with OVCAR-5 ovarian, 99.2%; in the experiment on OVCAR-4 ovarian, 103%; in the experiment with SK-OV-3 ovarian it was 101%. The growth with IGROV1 ovarian was 100%; with OVCAR-3 ovarian, 108%; in the experiment with HS 578T breast, 104%; with NCI/ADR-RES ovarian, 106%; with T-47D breast it was 99.6%; with BT-549 breast, 105%. Further, the growth is 103% with MDA-MB-435 melanoma; 100% in the experiment on SW-620 colon; 96.7% with HCT-116 colon; 108% with HCC-2998 colon; 105% with KM12 colon.
For `COC(=O)OC1C(O[C@H]2C[C@H]3[C@@H]4CC=C5C[C@@H](O)CC[C@]5(C)[C@H]4CC[C@]3(C)[C@H]2[C@H](C)C(=O)CCC(C)C)OCC(O)C1OC1OCC(O)C(O)C1OC(=O)c1ccc(OC)cc1` (some centres undefined), the growth was 2.6% (active) in the experiment on SR leukemia; -40.7% (active) in the experiment with RPMI-8226 leukemia; 26.8% with OVCAR-8 ovarian; 31.2% in the experiment with OVCAR-5 ovarian; 57.1% in the experiment with OVCAR-4 ovarian; -44.5% (active) in the experiment on SK-OV-3 ovarian. The growth with IGROV1 ovarian was 29.5%; in the experiment with OVCAR-3 ovarian, 58.1%; in the experiment on HS 578T breast, -16.5% (active); with NCI/ADR-RES ovarian, 70.5%; with T-47D breast, -5.41% (active); in the experiment with BT-549 breast, 6.19% (active). Moreover, the growth in the experiment with MDA-MB-435 melanoma is -15.3% (active); in the experiment with SW-620 colon it was -55.9% (active); with HCT-116 colon, 5.29% (active); with HCC-2998 colon it was 53.7%; in the experiment on KM12 colon, 39.2%.
Turning to `COc1ccc2nc3ccccc3c(NCc3ccc(C)cc3)c2c1`, the growth in the experiment with SR leukemia was -12.7% (active); in the experiment on RPMI-8226 leukemia it was -46.2% (active); in the experiment on OVCAR-8 ovarian, 28.7%; with OVCAR-5 ovarian it was 34%; in the experiment on OVCAR-4 ovarian it was 18.5%; with SK-OV-3 ovarian, 52.7%. The growth with IGROV1 ovarian is 17.2%; in the experiment with OVCAR-3 ovarian, 46.9%; in the experiment with HS 578T breast, 42.7%; in the experiment with NCI/ADR-RES ovarian, 23.8%; in the experiment with T-47D breast, 30.6%; in the experiment with BT-549 breast, 51.6%. For the same molecule, the growth in the experiment on MDA-MB-435 melanoma is 42.2%; with SW-620 colon it was 18.5%; in the experiment on MCF7 breast, 3.43% (active); in the experiment with HCT-116 colon it was 8.58% (active); in the experiment on HCC-2998 colon, -57.9% (active); with KM12 colon, 37.3%.
`Cc1c2c(cc3c1[nH]c1ccccc13)C=NCC2`: the growth is 64.1% with SR leukemia; 87% with RPMI-8226 leukemia; 94.1% with OVCAR-8 ovarian; 98.3% with OVCAR-5 ovarian; 94% in the experiment with OVCAR-4 ovarian; 96.5% in the experiment with SK-OV-3 ovarian. Besides, the growth in the experiment on IGROV1 ovarian is 105%; in the experiment with OVCAR-3 ovarian, 101%; in the experiment with HS 578T breast, 99.1%; in the experiment with NCI/ADR-RES ovarian it was 85.6%; in the experiment with T-47D breast, 73.7%; with BT-549 breast, 79.6%. Also, the growth with SW-620 colon was 97%; with MCF7 breast it was 60.8%; in the experiment on HCT-116 colon, 71.1%; in the experiment on HCC-2998 colon it was 96.8%.
Regarding `COc1ccc2nc(C)cc(Sc3nc4ccccc4s3)c2c1`, the growth in the experiment on SR leukemia was -48% (active); in the experiment with RPMI-8226 leukemia, -39.5% (active); with OVCAR-8 ovarian, 36.5%; in the experiment on OVCAR-5 ovarian it was 61.2%; in the experiment with OVCAR-4 ovarian it was 25.8%; in the experiment on SK-OV-3 ovarian, 80.5%. In addition, the growth in the experiment with IGROV1 ovarian is 22.2%; in the experiment on OVCAR-3 ovarian, 22.2%; in the experiment on HS 578T breast it was 62.1%; with NCI/ADR-RES ovarian it was 29.1%; in the experiment on T-47D breast, 32.5%; in the experiment on BT-549 breast it was -11.8% (active). Also, the growth with SW-620 colon is 31.3%; in the experiment with MCF7 breast it was 15.9%; with HCT-116 colon, 24.5%; in the experiment on HCC-2998 colon, 73.8%; in the experiment with KM12 colon, 50.5%.
With `CN1CCC2(CC1)N=C(SCC(=O)Nc1cnc3ccccc3c1)C(c1ccc(Br)cc1)=N2`, the growth is -27% (active) in the experiment with SR leukemia; -7.88% (active) with RPMI-8226 leukemia; 19.9% in the experiment on OVCAR-8 ovarian; 67.7% with OVCAR-5 ovarian; 65.8% in the experiment on OVCAR-4 ovarian; 54.9% in the experiment with SK-OV-3 ovarian. Further, the growth in the experiment on IGROV1 ovarian is 16.2%; in the experiment with OVCAR-3 ovarian it was 35.4%; in the experiment on HS 578T breast it was 24%; in the experiment on NCI/ADR-RES ovarian, 29.6%; with T-47D breast, 10.5%; with BT-549 breast, 59.4%. For the same molecule, the growth in the experiment on SW-620 colon was -6.58% (active); in the experiment with MCF7 breast, -42.7% (active); with HCT-116 colon, -90.7% (active); with HCC-2998 colon, -51.3% (active); with KM12 colon, 41.6%.
